The nature of assay [1]: qHTS assay for small molecule agonists of the p53 signaling pathway (AID 651631; calls by dose curve; further: nearly all actives have a fitted effect of over 15% in size; further: potency means the concentration at half of the fitted maximal effect). The procedure, abridged: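 Read-out is beta-lactamase FRET fluorescence measured 2 h after substrate addition at room temperature, in HCT-116 cells with a p53 response element-driven reporter exposed to compounds for 16 h at 37 °C.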
In general terms: qHTS replaces the single test concentration by a dilution series.

The nature of assay [2]: qHTS assay for small molecules that induce genotoxicity in human embryonic kidney cells expressing luciferase-tagged ATAD5 (AID 651632). Further: nearly all actives have a fitted effect of over 15% in size. Further: potency means the concentration at half of the fitted maximal effect. In outline:
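Luminescent reporter readout, HEK293T ATAD5-luc line: 16 hr drug exposure (37C, 5% CO2) followed by Amplite, 30 min RT.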

Assay [3] in a line: qHTS assay for small molecule agonists of the p53 signaling pathway - cell viability (AID 651633; calls by dose curve; further: nearly all actives have a fitted effect of over 30% in size; further: potency means the concentration at half of the fitted maximal effect). In outline:
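Viability counter-read: CellTiter-Glo luminescence (30 min, room temperature) in the same p53RE-bla plates. These plates had been exposed to compounds for 16 h at 37 C.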

Assay [4] is described as follows: qHTS assay for small molecules that induce genotoxicity in human embryonic kidney cells expressing luciferase-tagged ATAD5 - cell viability (AID 651634; calls by dose curve; further: nearly all actives have a fitted effect of over 25% in size; further: potency means the concentration at half of the fitted maximal effect). In outline: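 Viability read: CellTiter-Fluor fluorescence, 30 min at 37C. Cells: HEK293T, luciferase-tagged ATAD5. Exposure: 15.5 hr, 37C, 5% CO2, compound or DMSO vehicle.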
Assay [5] can be described thus: qHTS assay for small molecule disruptors of the mitochondrial membrane potential - cell viability (AID 720634; calls by dose curve;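 further: human HepG2 liver cancer cells; series mostly up to about 83 µM; nearly all actives have a fitted effect of over 20% in size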). The procedure, abridged: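 HepG2, 1 hr compound, 37 C. ATP luminescence via CellTiter-Glo, 30 min RT, same well as m-MPI.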
A short description of assay [6]: qHTS assay to test for compound auto fluorescence at 590 nm (red) in HepG2 cells (AID 720674). In outline:
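1 hr compound incubation on HepG2 cells, 37 C, 5% CO2; plate read ex 540 nm / em 590 nm; intensities reported as Rose Bengal sodium equivalents.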

The nature of assay [7]: qHTS assay to test for compound auto fluorescence at 535 nm (green) in HepG2 cells (AID 720675).
Assay [8] can be described thus: qHTS assay to test for compound auto fluorescence at 460 nm (blue) in HEK293 cells (AID 720678). The procedure, abridged: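 HEK293 cells (2,000/well, medium with 10% dialyzed FBS) attached 4-5 hr, then exposed to compound overnight at 37C, 5% CO2. Blue fluorescence read at 405/460 nm, with triamterene as reference fluorophore.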
Assay [9] in a line: qHTS assay to test for compound auto fluorescence at 590 nm (red) in HEK293 cells (AID 720679). In outline:
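HEK293 cells (2,000/well, 10% dialyzed FBS) attached 4-5 hr, then dosed with compound or DMSO and incubated overnight at 37C, 5% CO2. Red fluorescence read at 540/590 nm, Rose Bengal sodium as reference fluorophore.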

Assay [10] can be described thus: qHTS assay for small molecule disruptors of the mitochondrial membrane potential (AID 720635). Further: potency means the concentration at half of the fitted maximal effect. In outline: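 Mitochondrial membrane potential tracked with Mito-MPS dye, red aggregates (ex 540/em 590 nm) against green monomers (ex 490/em 535 nm). Compound treatment 1 hr at 37C, dye 30 min in HepG2.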

Each structure is given as a SMILES string. Inconclusive results are not listed. Calls of active or inactive are those of the source. Unless noted, the call rests on the fitted dose curve; in most records, active means well fitted curve in the direction sought with a large enough effect in the repeat runs; inconclusive means weak or mixed curves; inactive means no such curve, though single readings can be large; an effect the other way counts as inactive or inconclusive.

In the case of `O=S(=O)(O)Oc1ccc(C(c2ccc(OS(=O)(=O)O)cc2)c2ccccn2)cc1`, the Potency entry in assay [1], in assay [2], in assay [3], in [4], in assay [5] and in assay [6] was “inactive” each time. In addition, the Potency entry in assay [7], in assay [8] and in assay [9] was “inactive” throughout.
Turning to `CCOC(=O)O[C@]1(C(=O)COC(=O)CC)CC[C@H]2[C@@H]3CCC4=CC(=O)C=C[C@]4(C)[C@H]3[C@@H](O)C[C@@]21C`, the Potency result in assay [1], in [2], in [3], in assay [4], in [5] and in [6] was “inactive” in each case. Besides, the Potency result in assay [7], in [8] and in assay [9] was “inactive” in each case.
With `O=C1N=C2SCCN2C(=O)C1Cc1ccc(Cl)cc1` (stereo not given), the Potency result in assay [1], in [2], in assay [3], in assay [4], in assay [5] and in assay [6] was “inactive” in each case. Moreover, the Potency entry in assay [7], in assay [8] and in assay [9] was “inactive” each time.
With `C/C=C1\NC(=O)[C@H]2CSSCC/C=C/[C@H](CC(=O)N[C@H](C(C)C)C(=O)N2)OC(=O)C(C(C)C)NC1=O` (stereo not given in full), the Potency in assay [1] was 7.5 µM (active); in [2] it was 0.0094 µM (active); in assay [3], 1.5 µM (active); in [4], 7.5 µM (active). Further, the Potency result in assay [5], in assay [6], in assay [7], in assay [8] and in assay [9] was “inactive” each time.
With `O=C(Cc1cccs1)N[C@@H]1C(=O)N2C(C(=O)[O-])=C(C[n+]3ccccc3)CS[C@H]12`, the Potency result in assay [1], in [2], in assay [3], in [4], in [5] and in assay [6] was “inactive” each time. Besides, the Potency entry in assay [7], in assay [8] and in assay [9] was “inactive” each time.
`CC(C)(C)NC[C@H](O)COc1ccccc1C1CCCC1`: the Potency result in assay [1], in assay [2], in assay [3], in assay [4], in assay [5] and in assay [6] was “inactive” each time. The Potency result in assay [7], in [8] and in assay [9] was “inactive” throughout.
For `Nc1c(Br)cc(Br)cc1CNC1CCC(O)CC1` (stereo not given), the Potency result in assay [1], in [2], in assay [3], in assay [4], in [5] and in assay [6] was “inactive” each time. In addition, the Potency entry in [7], in assay [8] and in assay [9] was “inactive” each time.
Consider `O=C1NC(=O)[C@H]2[C@@H]1[C@@H]1C=C[C@H]2C1`, for which the Potency result in assay [1], in assay [2], in assay [3], in assay [4], in assay [5] and in assay [6] was “inactive” throughout. In addition, the Potency result in [7], in [8] and in [9] was “inactive” in each case.
In the case of `CC(O)CN(C)C` (stereo not given), the Potency entry in assay [1], in assay [2], in [3], in [4], in [5] and in assay [6] was “inactive” each time. Moreover, the Potency entry in [7], in assay [8] and in assay [9] was “inactive” throughout.
Regarding `NC(=O)c1ccc[n+]([C@@H]2O[C@H](COP(=O)([O-])OP(=O)(O)OC[C@H]3O[C@@H](n4cnc5c(N)ncnc54)[C@H](O)[C@@H]3O)[C@@H](O)[C@H]2O)c1`, the Potency entry in assay [1], in assay [2], in assay [3], in assay [4], in [5] and in assay [6] was “inactive” throughout. Besides, the Potency entry in assay [7], in [8] and in assay [9] was “inactive” each time.
Regarding `C[Se]CCC(N)C(=O)O` (stereo not given), the Potency entry in [1], in [2], in [3], in assay [4], in [5] and in [6] was “inactive” each time. The Potency entry in [7], in assay [8] and in assay [9] was “inactive” each time.
Regarding `Cc1ncc(C[n+]2csc(CCOP(=O)(O)OP(=O)(O)O)c2C)c(N)n1`, the Potency result in assay [1], in assay [2], in assay [3], in [4], in assay [5] and in assay [6] was “inactive” each time. Further, the Potency entry in assay [7], in [8] and in assay [9] was “inactive” in each case.
For `C#C[C@]1(OC(C)=O)CC[C@H]2[C@@H]3CCC4=CC(=O)CC[C@@H]4[C@H]3CC[C@@]21C`, the Potency result in assay [1], in [2], in [3], in [5], in assay [10] and in [6] was “inactive” throughout. For the same compound, the Potency result in [7], in [8] and in assay [9] was “inactive” each time.
As for `c1ccc2c(CCC3CCNCC3)c[nH]c2c1`, the Potency result in [1], in assay [2], in assay [3], in [4], in [6] and in [7] was “inactive” throughout. The Potency entry in [8] and in assay [9] was “inactive” in each case.
With `CC(=O)OCC(=O)[C@@]12OC3(CCCC3)O[C@@H]1C[C@H]1[C@@H]3CCC4=CC(=O)C=C[C@]4(C)[C@@]3(F)[C@@H](O)C[C@@]12C`, the Potency result in assay [1], in assay [3], in assay [4], in assay [5], in assay [6] and in assay [7] was “inactive” throughout. The Potency result in assay [8] and in [9] was “inactive” throughout. Also, in assay [10], the Potency was 29.8 µM (active).
`CCCCC(=O)OCC(=O)[C@]1(O)Cc2c(O)c3c(c(O)c2[C@@H](O[C@H]2C[C@H](NC(=O)C(F)(F)F)[C@H](O)[C@H](C)O2)C1)C(=O)c1c(OC)cccc1C3=O`: the Potency was 4.22 µM (active) in assay [1], 3.35 µM (active) in [2] and 1.19 µM (active) in assay [10]. The Potency result in assay [5], in assay [6], in assay [7], in assay [8] and in assay [9] was “inactive” each time.
As to `Cc1ccccc1CNc1ncnc2c1ncn2[C@@H]1O[C@H](CO)[C@@H](O)[C@H]1O`, the Potency result in [1], in assay [3], in assay [4], in assay [5], in assay [10] and in assay [6] was “inactive” in each case. Also, the Potency entry in assay [7], in [8] and in [9] was “inactive” throughout.
Turning to `CC[C@H]1OC(=O)[C@H](C)[C@@H](O[C@H]2C[C@@](C)(OC)[C@@H](O)[C@H](C)O2)[C@H](C)[C@@H](O[C@@H]2O[C@H](C)C[C@H](N(C)C)[C@H]2O)[C@](C)(O)C[C@@H](C)[C@@H]2N[C@@H](COCCOC)O[C@@H]([C@H]2C)[C@]1(C)O`, the Potency result in assay [1], in assay [2], in assay [3], in assay [4], in [6] and in assay [7] was “inactive” in each case. Moreover, the Potency entry in assay [8] and in [9] was “inactive” throughout.
On to `NC(=S)N=Nc1ccc(NN=C(N)N)cc1`, for which the Potency result in assay [1], in [2], in assay [5], in [6], in [7] and in assay [8] was “inactive” each time. For the same compound, the Potency result in assay [9] was “inactive”. The Potency in assay [4] is 26.6 µM (active); in assay [10], 2.98 µM (active).
Take `CCCC1C(=O)N2C(N(C)C)=Nc3ccc(C)cc3N2C1=O` (stereo not given): the Potency entry in assay [1], in [3], in assay [4], in assay [5], in assay [10] and in assay [6] was “inactive” throughout. For the same compound, the Potency result in assay [7], in [8] and in assay [9] was “inactive” throughout.
Turning to `CC(NNC(=O)c1ccccc1)c1ccccc1` (stereo not given), the Potency result in [1], in assay [3], in assay [4], in assay [5], in assay [6] and in assay [7] was “inactive” each time. For the same compound, the Potency entry in assay [8] and in assay [9] was “inactive” each time. For the same compound, in [10], the Potency was 24.8 µM (active).
Regarding `O=[N+]([O-])c1ccc(Oc2ccc(N=C=S)cc2)cc1`, the Potency is 13.3 µM (active) in [1] and 5.96 µM (active) in assay [10]. Moreover, the Potency entry in assay [2], in [3], in assay [4], in assay [6], in [7] and in assay [8] was “inactive” each time. The Potency result in [9] was “inactive”.

The record behind these values is PubChem BioAssay (Tox21).
